Experimental data from paper PMC7862700, “An all-to-all approach to the identification of sequence-specific readers for epigenetic DNA modifications on cytosine”.

Assays:
Assay in all cases: DAPPL (digital affinity profiling via proximity ligation, sequencing); 10 mM Tris-HCl pH 7.5, 50 mM NaCl, 1 mM DTT, 4% glycerol, room temperature, 30 min; GST-TFs on glutathione beads, 16-mer random dsDNA library, 0.1% formaldehyde crosslink after washing; high values mean tight binding
[1] = target: T1, FLI1 (Homo sapiens, UniProt Q01543 1-452); details: protein: recombinant; tags: N-terminal GST; dsDNA, one strand shown
T1 sequence: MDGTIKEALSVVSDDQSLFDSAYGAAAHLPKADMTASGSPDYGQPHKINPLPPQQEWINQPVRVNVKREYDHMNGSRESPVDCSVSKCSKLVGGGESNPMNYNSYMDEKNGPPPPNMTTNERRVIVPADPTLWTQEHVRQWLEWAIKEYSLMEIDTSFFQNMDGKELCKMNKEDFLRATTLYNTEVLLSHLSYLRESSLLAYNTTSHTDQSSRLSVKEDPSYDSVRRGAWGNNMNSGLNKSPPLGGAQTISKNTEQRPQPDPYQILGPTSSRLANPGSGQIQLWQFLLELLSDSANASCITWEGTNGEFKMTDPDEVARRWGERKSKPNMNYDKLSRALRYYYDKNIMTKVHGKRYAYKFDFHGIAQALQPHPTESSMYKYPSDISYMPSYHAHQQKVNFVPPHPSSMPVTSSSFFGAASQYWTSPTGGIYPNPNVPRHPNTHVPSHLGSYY
Outline: (§1)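 The binding signal reported is, for every hexamer, its read frequency for a factor over its read frequency for the tag-only sample. Reads came from pools of yeast-expressed, GST-fused human transcription factors on glutathione beads, barcoded with DNA and mixed with that sample, which were incubated with 200 nmole of a random double-stranded 16-mer DNA library in Tris/NaCl/DTT/glycerol buffer at room temperature for 30 min. After washing, the pools were crosslinked with 0.1% formaldehyde, proximity-ligated with BsaI/T4 ligase for 1 h at 37 °C, PCR-amplified and sequenced on an Illumina NextSeq500.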

[2] = target: T2, ELK1 (Homo sapiens, UniProt P19419 1-428); details: protein: recombinant; tags: N-terminal GST; dsDNA, one strand shown
T2 sequence: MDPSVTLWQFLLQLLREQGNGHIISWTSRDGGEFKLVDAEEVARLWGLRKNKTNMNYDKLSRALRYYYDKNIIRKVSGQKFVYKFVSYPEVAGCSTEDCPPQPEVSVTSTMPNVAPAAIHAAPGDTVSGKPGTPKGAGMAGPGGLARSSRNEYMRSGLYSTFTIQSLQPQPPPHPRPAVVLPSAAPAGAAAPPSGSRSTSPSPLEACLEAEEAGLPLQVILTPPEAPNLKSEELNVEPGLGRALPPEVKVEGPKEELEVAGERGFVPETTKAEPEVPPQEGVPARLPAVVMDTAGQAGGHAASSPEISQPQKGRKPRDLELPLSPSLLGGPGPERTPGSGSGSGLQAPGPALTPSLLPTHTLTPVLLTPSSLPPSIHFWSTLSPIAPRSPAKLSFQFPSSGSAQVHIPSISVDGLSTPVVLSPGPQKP
Outline: as §1

[3] = target: T3, ERG (Homo sapiens, UniProt P11308 1-479); details: protein: recombinant; tags: N-terminal GST; dsDNA, one strand shown
T3 sequence: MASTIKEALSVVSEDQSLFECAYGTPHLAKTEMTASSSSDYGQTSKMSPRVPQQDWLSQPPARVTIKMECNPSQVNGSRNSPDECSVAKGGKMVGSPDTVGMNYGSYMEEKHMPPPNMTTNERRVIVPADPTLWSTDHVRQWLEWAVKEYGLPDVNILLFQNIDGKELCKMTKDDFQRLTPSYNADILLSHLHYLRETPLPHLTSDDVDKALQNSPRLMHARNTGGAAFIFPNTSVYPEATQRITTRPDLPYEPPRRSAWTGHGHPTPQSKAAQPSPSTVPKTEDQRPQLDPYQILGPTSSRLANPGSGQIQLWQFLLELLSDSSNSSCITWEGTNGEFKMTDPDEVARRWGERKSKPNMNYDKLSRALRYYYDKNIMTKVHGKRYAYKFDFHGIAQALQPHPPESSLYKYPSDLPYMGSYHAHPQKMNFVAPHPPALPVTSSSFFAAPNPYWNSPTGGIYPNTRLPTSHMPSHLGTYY
Outline: as §1

[4] = target: ELF1 (Homo sapiens, UniProt P32519 1-619); details: protein: recombinant; tags: N-terminal GST; dsDNA, one strand shown
ELF1, sequence (P32519 whole entry): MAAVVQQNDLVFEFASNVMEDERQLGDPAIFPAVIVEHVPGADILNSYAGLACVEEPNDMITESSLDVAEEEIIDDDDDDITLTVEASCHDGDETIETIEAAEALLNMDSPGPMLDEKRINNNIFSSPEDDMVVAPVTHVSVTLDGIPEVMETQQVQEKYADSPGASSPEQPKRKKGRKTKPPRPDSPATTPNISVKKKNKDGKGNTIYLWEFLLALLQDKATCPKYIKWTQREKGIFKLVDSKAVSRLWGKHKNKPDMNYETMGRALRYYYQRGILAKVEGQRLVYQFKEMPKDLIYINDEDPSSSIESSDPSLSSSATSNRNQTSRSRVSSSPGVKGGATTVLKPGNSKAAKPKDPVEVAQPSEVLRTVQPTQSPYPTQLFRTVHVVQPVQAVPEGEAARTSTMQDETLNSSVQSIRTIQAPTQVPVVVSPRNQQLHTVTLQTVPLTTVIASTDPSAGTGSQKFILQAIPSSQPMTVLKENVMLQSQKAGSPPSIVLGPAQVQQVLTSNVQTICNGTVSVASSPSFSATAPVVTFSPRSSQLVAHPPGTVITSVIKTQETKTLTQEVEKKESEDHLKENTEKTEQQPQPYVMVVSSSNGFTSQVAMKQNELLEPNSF
Outline: as §1

[5] = target: T4, EHF (Homo sapiens, UniProt Q9NZC4 1-300); details: protein: recombinant; tags: N-terminal GST; dsDNA, one strand shown
T4 sequence: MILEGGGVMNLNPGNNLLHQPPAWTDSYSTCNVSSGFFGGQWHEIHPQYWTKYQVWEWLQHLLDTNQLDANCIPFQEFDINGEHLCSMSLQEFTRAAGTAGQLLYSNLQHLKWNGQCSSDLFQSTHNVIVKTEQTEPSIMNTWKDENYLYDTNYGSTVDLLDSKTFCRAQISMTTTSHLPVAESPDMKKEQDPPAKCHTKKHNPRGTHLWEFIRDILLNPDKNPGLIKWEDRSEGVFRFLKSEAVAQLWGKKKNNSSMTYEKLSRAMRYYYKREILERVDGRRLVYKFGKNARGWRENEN
Outline: as §1

[6] = target: SPI1 (Homo sapiens, UniProt P17947 1-270); details: protein: recombinant; tags: N-terminal GST; dsDNA, one strand shown
Outline: as §1

[7] = target: SPIB (Homo sapiens, UniProt Q01892 1-262); details: protein: recombinant; tags: N-terminal GST; dsDNA, one strand shown
SPIB, sequence (Q01892 whole entry): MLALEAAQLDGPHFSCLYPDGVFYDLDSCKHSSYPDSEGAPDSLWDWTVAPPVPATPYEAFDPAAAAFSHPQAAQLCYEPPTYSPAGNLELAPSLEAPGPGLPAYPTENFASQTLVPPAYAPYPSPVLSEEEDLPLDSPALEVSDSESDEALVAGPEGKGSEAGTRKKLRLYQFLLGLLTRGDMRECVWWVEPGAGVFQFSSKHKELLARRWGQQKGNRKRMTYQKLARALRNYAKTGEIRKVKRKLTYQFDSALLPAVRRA
Outline: as §1

[8] = target: T5, ELK3 (Homo sapiens, UniProt P41970 1-407); details: protein: recombinant; tags: N-terminal GST; dsDNA, one strand shown
T5 sequence: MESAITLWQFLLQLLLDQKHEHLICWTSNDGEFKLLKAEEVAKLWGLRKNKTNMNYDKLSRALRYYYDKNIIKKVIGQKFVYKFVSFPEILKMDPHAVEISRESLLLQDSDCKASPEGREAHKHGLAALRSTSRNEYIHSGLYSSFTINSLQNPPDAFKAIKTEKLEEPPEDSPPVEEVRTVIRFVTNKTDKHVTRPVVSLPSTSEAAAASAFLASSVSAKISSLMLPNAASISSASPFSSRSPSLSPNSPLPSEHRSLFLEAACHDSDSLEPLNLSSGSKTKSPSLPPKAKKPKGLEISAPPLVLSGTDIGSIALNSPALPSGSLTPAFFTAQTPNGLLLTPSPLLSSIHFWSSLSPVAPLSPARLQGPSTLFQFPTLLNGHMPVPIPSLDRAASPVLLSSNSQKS
Outline: as §1

[9] = target: T6, FEV (Homo sapiens, UniProt Q99581 1-238); details: protein: recombinant; tags: N-terminal GST; dsDNA, one strand shown
T6 sequence: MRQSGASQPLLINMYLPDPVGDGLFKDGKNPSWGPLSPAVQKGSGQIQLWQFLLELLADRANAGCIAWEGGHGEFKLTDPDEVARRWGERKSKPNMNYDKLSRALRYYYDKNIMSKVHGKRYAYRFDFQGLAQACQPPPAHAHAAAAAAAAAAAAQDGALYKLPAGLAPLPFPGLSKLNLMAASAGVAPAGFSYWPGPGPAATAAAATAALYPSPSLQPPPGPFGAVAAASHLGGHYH
Outline: as §1

[10] = target: ETV5 (Homo sapiens, UniProt P41161 1-510); details: protein: recombinant; tags: N-terminal GST; dsDNA, one strand shown
ETV5, sequence (P41161 whole entry): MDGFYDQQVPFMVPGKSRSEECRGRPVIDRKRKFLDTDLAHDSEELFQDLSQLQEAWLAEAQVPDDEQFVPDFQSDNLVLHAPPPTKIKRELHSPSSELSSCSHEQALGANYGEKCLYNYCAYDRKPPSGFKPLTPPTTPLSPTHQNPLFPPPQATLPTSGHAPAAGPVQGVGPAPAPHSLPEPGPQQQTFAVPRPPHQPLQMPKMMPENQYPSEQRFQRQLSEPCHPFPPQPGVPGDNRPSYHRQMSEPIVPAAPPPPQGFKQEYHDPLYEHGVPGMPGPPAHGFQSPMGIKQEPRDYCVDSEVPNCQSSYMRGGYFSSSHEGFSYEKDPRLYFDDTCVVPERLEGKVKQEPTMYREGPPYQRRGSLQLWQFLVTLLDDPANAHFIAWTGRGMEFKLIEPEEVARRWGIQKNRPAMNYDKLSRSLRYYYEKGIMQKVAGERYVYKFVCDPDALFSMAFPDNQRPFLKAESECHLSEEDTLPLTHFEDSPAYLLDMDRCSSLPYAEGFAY
Outline: as §1

[11] = target: HSF1 (Homo sapiens, UniProt Q00613 1-529); details: protein: recombinant; tags: N-terminal GST; chain copies: 3; dsDNA, one strand shown
HSF1, sequence (Q00613 whole entry): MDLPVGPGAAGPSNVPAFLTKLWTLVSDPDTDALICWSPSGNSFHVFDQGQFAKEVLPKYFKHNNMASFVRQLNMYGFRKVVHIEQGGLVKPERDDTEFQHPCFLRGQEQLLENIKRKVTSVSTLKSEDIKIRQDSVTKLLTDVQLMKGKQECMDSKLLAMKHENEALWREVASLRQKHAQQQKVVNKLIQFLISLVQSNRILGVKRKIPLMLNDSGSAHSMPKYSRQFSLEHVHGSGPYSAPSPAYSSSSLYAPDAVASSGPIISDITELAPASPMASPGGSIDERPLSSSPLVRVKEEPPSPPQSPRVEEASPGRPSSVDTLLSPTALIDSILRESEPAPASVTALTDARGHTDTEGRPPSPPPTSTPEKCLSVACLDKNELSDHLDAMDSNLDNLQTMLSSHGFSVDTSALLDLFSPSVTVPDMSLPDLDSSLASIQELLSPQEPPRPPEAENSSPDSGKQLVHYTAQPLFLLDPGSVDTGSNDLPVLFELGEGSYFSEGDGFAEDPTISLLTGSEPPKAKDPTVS
Outline: as §1

[12] = target: ELF4 (Homo sapiens, UniProt Q99607 1-663); details: protein: recombinant; tags: N-terminal GST; dsDNA, one strand shown
ELF4, sequence (Q99607 whole entry): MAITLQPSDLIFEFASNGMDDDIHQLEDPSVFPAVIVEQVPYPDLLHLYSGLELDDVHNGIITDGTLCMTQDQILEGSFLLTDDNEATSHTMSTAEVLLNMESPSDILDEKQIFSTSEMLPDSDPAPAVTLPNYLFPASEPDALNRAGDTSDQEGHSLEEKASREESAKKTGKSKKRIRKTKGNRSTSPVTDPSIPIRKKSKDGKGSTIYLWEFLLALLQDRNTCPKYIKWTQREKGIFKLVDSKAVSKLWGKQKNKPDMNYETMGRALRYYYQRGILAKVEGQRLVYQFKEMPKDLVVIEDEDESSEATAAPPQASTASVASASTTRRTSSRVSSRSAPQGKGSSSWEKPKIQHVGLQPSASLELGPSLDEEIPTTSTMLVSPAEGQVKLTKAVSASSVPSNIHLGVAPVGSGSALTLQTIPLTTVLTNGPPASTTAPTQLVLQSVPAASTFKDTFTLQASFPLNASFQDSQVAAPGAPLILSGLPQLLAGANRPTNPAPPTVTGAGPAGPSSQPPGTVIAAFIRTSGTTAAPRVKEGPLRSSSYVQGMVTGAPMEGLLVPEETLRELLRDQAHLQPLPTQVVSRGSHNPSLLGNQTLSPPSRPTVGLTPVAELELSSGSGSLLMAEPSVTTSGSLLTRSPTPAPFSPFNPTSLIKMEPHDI
Outline: as §1

[13] = target: T7, ELK4 (Homo sapiens, UniProt P28324-2 1-405); details: protein: recombinant; tags: N-terminal GST; dsDNA, one strand shown
T7 sequence: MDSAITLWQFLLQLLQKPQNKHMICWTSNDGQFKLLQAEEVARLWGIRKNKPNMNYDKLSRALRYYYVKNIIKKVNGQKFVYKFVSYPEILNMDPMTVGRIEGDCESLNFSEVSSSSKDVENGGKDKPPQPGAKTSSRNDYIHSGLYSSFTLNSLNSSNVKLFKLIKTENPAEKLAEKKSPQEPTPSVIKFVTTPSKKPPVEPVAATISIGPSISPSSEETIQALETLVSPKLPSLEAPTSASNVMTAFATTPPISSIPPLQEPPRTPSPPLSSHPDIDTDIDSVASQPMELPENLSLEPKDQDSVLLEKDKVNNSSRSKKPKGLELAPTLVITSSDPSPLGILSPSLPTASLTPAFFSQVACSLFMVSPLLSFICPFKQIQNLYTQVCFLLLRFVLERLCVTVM
Outline: as §1

[14] = target: T8, ETV2 (Homo sapiens, UniProt O00321 1-342); details: protein: recombinant; tags: N-terminal GST; dsDNA, one strand shown
T8 sequence: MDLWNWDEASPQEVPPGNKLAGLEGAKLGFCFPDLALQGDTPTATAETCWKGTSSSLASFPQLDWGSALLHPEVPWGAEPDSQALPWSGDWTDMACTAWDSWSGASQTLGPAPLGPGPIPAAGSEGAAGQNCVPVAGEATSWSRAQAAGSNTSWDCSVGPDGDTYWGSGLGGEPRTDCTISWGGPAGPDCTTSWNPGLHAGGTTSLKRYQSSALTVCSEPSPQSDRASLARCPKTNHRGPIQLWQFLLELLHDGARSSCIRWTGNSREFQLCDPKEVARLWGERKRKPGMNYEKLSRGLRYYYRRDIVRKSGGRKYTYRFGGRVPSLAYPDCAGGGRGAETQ
Outline: as §1

[15] = target: T9, ELF3 (Homo sapiens, UniProt P78545 1-371); details: protein: recombinant; tags: N-terminal GST; dsDNA, one strand shown
T9 sequence: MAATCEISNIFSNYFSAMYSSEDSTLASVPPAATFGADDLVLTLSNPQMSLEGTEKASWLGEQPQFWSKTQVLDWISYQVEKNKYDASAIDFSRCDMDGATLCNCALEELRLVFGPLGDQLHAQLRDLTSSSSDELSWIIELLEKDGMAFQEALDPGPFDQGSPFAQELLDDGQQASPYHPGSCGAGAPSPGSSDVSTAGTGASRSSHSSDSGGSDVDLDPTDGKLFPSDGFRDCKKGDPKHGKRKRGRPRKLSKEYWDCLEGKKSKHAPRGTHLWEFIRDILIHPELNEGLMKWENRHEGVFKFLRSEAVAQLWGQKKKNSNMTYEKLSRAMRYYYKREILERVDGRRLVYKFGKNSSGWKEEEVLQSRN
Outline: as §1

[16] = target: CRX (Homo sapiens, UniProt O43186 1-299); details: protein: recombinant; tags: N-terminal GST; dsDNA, one strand shown
CRX, sequence (O43186 whole entry): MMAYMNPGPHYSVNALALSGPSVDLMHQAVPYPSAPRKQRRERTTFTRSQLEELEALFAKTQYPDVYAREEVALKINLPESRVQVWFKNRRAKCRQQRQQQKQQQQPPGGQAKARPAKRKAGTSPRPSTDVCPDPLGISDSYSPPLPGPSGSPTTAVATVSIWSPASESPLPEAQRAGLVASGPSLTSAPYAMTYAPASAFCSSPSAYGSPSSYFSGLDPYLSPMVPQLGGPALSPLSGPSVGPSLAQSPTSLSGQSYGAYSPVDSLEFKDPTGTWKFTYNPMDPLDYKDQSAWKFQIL
Outline: as §1

[17] = target: ETV1 (Homo sapiens, UniProt P50549 1-477); details: protein: recombinant; tags: N-terminal GST; dsDNA, one strand shown
ETV1, sequence (P50549 whole entry): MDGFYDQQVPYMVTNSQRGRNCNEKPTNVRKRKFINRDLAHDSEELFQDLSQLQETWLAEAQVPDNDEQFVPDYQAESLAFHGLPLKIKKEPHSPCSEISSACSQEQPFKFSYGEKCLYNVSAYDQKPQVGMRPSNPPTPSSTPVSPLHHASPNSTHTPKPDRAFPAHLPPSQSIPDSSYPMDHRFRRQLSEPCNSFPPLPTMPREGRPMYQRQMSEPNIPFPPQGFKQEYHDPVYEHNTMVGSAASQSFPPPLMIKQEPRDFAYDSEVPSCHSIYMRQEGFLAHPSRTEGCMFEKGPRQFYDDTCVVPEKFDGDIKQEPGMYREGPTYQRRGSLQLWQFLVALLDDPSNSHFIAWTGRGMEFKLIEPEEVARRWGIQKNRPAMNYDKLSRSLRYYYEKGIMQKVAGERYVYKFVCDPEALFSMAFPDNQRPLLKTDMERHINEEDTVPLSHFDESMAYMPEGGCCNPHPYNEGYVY
Outline: as §1

[18] = target: T10, GABPA (Homo sapiens, UniProt Q06546 1-454); details: protein: recombinant; tags: N-terminal GST; dsDNA, one strand shown
T10 sequence: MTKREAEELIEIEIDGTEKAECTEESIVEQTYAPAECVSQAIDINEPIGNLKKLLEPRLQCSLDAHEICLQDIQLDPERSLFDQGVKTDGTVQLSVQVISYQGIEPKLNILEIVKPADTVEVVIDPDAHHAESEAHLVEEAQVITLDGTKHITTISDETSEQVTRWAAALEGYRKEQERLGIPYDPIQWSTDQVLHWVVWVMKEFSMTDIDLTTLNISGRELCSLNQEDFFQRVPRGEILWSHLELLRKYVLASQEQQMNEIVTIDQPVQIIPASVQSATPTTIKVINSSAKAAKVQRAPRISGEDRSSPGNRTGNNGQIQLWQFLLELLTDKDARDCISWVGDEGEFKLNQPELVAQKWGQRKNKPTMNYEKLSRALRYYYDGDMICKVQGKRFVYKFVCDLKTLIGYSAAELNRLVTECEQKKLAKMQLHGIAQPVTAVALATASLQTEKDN
Outline: as §1

Sequence	binding signal [1]	binding signal [2]	binding signal [3]	binding signal [4]	binding signal [5]	binding signal [6]	binding signal [7]	binding signal [8]	binding signal [9]	binding signal [10]	binding signal [11]	binding signal [12]	binding signal [13]	binding signal [14]	binding signal [15]	binding signal [16]	binding signal [17]	binding signal [18]
AGCTAA	1.08 fold enrichment (6-mer frequency, TF over GST control)	1.05 fold enrichment (6-mer frequency, TF over GST control)	1.06 fold enrichment (6-mer frequency, TF over GST control)	1.02 fold enrichment (6-mer frequency, TF over GST control)	1.08 fold enrichment (6-mer frequency, TF over GST control)	1.08 fold enrichment (6-mer frequency, TF over GST control)	1.01 fold enrichment (6-mer frequency, TF over GST control)	1.01 fold enrichment (6-mer frequency, TF over GST control)	1.03 fold enrichment (6-mer frequency, TF over GST control)	1.06 fold enrichment (6-mer frequency, TF over GST control)	1.27 fold enrichment (6-mer frequency, TF over GST control)	1.14 fold enrichment (6-mer frequency, TF over GST control)	1.1 fold enrichment (6-mer frequency, TF over GST control)	1.01 fold enrichment (6-mer frequency, TF over GST control)	1.09 fold enrichment (6-mer frequency, TF over GST control)	1.65 fold enrichment (6-mer frequency, TF over GST control)	1.1 fold enrichment (6-mer frequency, TF over GST control)	–
GGTAAT	1.15 fold enrichment (6-mer frequency, TF over GST control)	1.1 fold enrichment (6-mer frequency, TF over GST control)	1.08 fold enrichment (6-mer frequency, TF over GST control)	1.17 fold enrichment (6-mer frequency, TF over GST control)	1.2 fold enrichment (6-mer frequency, TF over GST control)	1.04 fold enrichment (6-mer frequency, TF over GST control)	1.11 fold enrichment (6-mer frequency, TF over GST control)	–	1.09 fold enrichment (6-mer frequency, TF over GST control)	1.13 fold enrichment (6-mer frequency, TF over GST control)	1.27 fold enrichment (6-mer frequency, TF over GST control)	1.08 fold enrichment (6-mer frequency, TF over GST control)	1.21 fold enrichment (6-mer frequency, TF over GST control)	–	1.17 fold enrichment (6-mer frequency, TF over GST control)	1.76 fold enrichment (6-mer frequency, TF over GST control)	1.19 fold enrichment (6-mer frequency, TF over GST control)	1.22 fold enrichment (6-mer frequency, TF over GST control)
